The text below walks through data of ChEMBL document CHEMBL1157539, “Thousands of chemical starting points for antimalarial lead identification” (Nature, 2010).

A word on the Inhibition: it is the relative decrease from the control value, in per cent.

Assay type in all cases: functional
The subject of test [1] is Plasmodium falciparum. The test can be described thus: GSK_TCMDC: Inhibition of Plasmodium falciparum 3D7 in whole red blood cells, using parasite LDH activity as an index of growth. Test compounds present at 2uM.
Test [2] deals with Plasmodium falciparum. The test can be described thus: GSK_TCMDC: Inhibition of Plasmodium falciparum Dd2 in whole red blood cells, using parasite LDH activity as an index of growth. Test compounds present at 2uM.
The test system of test [3] is HepG2. The test can be described thus: GSK_TCMDC: Percent inhibition of human HepG2 cell line. Test compounds present at 10uM.

Take `COc1cc2c(cc1OC)C(C(=O)Nc1ccc(C(F)(F)F)cc1)C(c1cccs1)N(C)C2=O` (stereo not given): the Inhibition in test [1] is 99%; in test [2], 86%; in test [3], 31%.
Taken in the same sequence, the figures for `NCc1cccc(-c2cccc(CNC3CCN(Cc4ccccc4)CC3)c2)c1.O=C(O)C(F)(F)F` were 100%, 45% and 9%.
Taken in the same sequence, the figures for `CCCCc1cc(NCC)nc(Nc2cccc(OC)c2)n1` were 97%, 69% and 9%.
Taken in the same sequence, the figures for `CCCCCCCCc1c(C)nc(C)c(C#N)c1O` were 97%, 96% and 0%.
As for `CCCCSc1nc2c(c(=O)n1Cc1ccco1)C1(CCCCC1)Cc1ccccc1-2`, the Inhibition is 96% in test [1], 78% in test [2] and 13% in test [3].
Taken in the same sequence, the figures for `O=C(Nc1ccc2nc3n(c(=O)c2c1)CCCCC3)C(=O)N1CCN(c2ccc(F)cc2)CC1` were 93%, 86% and 10%.
`COc1ccc2nccc([C@@H](O)CN3CCC(NCc4ccc5c(n4)NC(=O)CS5)C(F)C3)c2c1.Cl` (stereo not given in full): the Inhibition in test [1] worked out at 89%; in test [2], 88%; in test [3], 5%.
Take `Cc1cc(Nc2ccnc(-c3ccc(Cl)cc3)n2)ccn1`: the Inhibition in test [1] is on record as 94%; in test [2], 23%; in test [3] it was 6%.
As to `O=C(Nc1cc(Cl)cc(Cl)c1)Nc1ccccc1C(=O)NC1CCCCC1`, the Inhibition was 100% in test [1], 100% in test [2] and 12% in test [3].
In the case of `COc1ccc(C2N=C(N)N=C(N)N2OCc2ccccc2)cc1OC.Cl` (stereo not given), the figures for the Inhibition in test [1], in test [2] and in test [3] were 95%, 2% and 1%, respectively.
For the compound `Cc1cccc(C)c1CNc1ccnc2cc(Br)ccc12.Cl`, the Inhibition was 95% in test [1], 99% in test [2] and 24% in test [3].
With `CC(C)C1=CC(=NOS(=O)(=O)c2ccccc2)C=C(C(C)C)C1=O`, the Inhibition amounted to 92% in test [1], 74% in test [2] and 23% in test [3].
Taken in the same sequence, the figures for `O=C(Nc1cccc(-c2cccc(-c3nc4ccccc4[nH]3)c2)c1)c1cccnc1` were 95%, 14% and 12%.
Taken in the same sequence, the figures for `Nc1nc(Nc2cccc(Cl)c2)ncc1C(=O)NCc1ccncc1` were 98%, 29% and 3%.
Taken in the same sequence, the figures for `COc1c(C2CCN(CCCCNC(=O)c3cc(-c4ccc(Cl)cc4)sc3C)CC2)ccc2c1CCCC2` were 100%, 65% and 61%.
On to `CC1CC1C(=O)NC1CCN(CC2(c3ccccc3)CCCCC2)CC1` (stereo not given), for which the Inhibition came out at 97% in test [1], 95% in test [2] and 0% in test [3].
Turning to `O=C(O)C(=O)O.c1ccc(C2CCC(N3CCC(N4CCCC4)CC3)CC2)cc1` (stereo not given), the values for the Inhibition in test [1], in test [2] and in test [3] were 100%, 46% and 9%, respectively.
As for `COc1cc2c(OC)cccc2cc1CNCCCCCCNCc1cc2cccc(OC)c2cc1OC.CS(=O)(=O)O`, the results for the Inhibition in test [1], in test [2] and in test [3] were 95%, 7% and 59%, respectively.
For `O=C(Nc1c(F)cccc1F)c1cccc(-c2nn3ccccc3c2-c2ccnc(Nc3cccc(-c4cnco4)c3)n2)c1` the same measures were 95%, 94% and 96%.
Taken in the same sequence, the figures for `C[C@@]12C[C@@H](Nc3nc(NCCc4ccc(O)cc4)nc(N4CCNCC4)n3)C[C@@H](C1)c1cccc(Cl)c1O2.O=C(O)C(F)(F)F` were 100%, 47% and 92%.
For `CC(C)CCN1CCCN(Cc2cccc(NC(=O)c3ccc(Cl)c(Cl)c3)c2)CC1.O=C(O)C(F)(F)F` the same measures were 92%, 13% and 35%.
For the compound `CC(C)(C)OC(=O)NCc1ccc(Nc2nnc(-c3cccc(OCC(=O)NCc4cc(C(F)(F)F)cc(C(F)(F)F)c4)c3)o2)cc1`, the Inhibition is listed as 90% in test [1], 19% in test [2] and 32% in test [3].
Taken in the same sequence, the figures for `Cl.N#Cc1ccc2c(c1)CCN(CCC1CCC(NC(=O)/C=C/c3nc4ccccc4s3)CC1)CC2` (stereo not given) were 90%, 0% and 6%.
Taken in the same sequence, the figures for `Cc1cccc2nc(-c3cccc(-c4cccc(CNC(C)C)c4)c3)[nH]c12.O=C(O)C(F)(F)F` were 100%, 98% and 29%.
For the compound `COc1ccc(NC(=O)c2ccc(-c3nc(-c4ccc(Cl)cc4)cs3)cc2)cc1N1CCN(C)CC1`, the Inhibition in test [1] came out at 91%; in test [2], 34%; in test [3], 30%.
For `Cc1cccc2nc(-c3ccc(-c4ccc(CN5CCC(C(N)=O)CC5)cc4)cc3)[nH]c12.O=C(O)C(F)(F)F` the same measures were 91%, 32% and 8%.
For `CCc1ccc(-c2nc3cc(NC(=O)c4cc([N+](=O)[O-])cc([N+](=O)[O-])c4)ccc3o2)cc1` the same measures were 93%, 12% and 12%.
For the compound `O=C(Nc1ccc(Cl)cc1)Nc1cccc(-c2ccc(-c3nc4cc(F)ccc4[nH]3)cc2)c1`, the results for the Inhibition in test [1], in test [2] and in test [3] were 100%, 99% and 73%, respectively.
For `COc1cc2nc(N3CCC(CNC(=O)c4ccc(-c5ccc(-c6noc(C)n6)cc5C)cc4)CC3)nc(N)c2cc1OC` the same measures were 100%, 99% and 99%.
On to `O=C(Nc1cc(F)cc(-c2cccnc2)c1)c1ccc2c(=O)n(Cc3ccccc3)cnc2c1`, for which the Inhibition in test [1] is on record as 98%; in test [2] it was 11%; in test [3], 7%.
